Data as given in the supplement of paper PMC10849652.
Targets with a hit are over-represented here; the source holds about 7,900 in all. About 0.6% of all pairs of compound and target were hits.

Experiments:
Assay in all cases: log2 fold change, soluble protein after heating vs DMSO (PISA); higher = thermal stabilisation; K562 cells, 10 uM, 30 min; active = over 0.2 and 3.5 SD of the protein, either way, in both replicates (recomputed)
ZW10 = ZW10 (UniProt O43264)
How it was run: (§1)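 Soluble protein was quantified by TMTpro 16plex LC-MS/MS after channel sums were equalised. It was obtained as the supernatant after 21,000xg for 90 min from pooled aliquots of K562 cells (2×10^6 cells/mL, 10 μM compound, 30 min) heated for 3 min across 48°C-58°C and extracted in PBS with 0.5% NP-40 at 4°C. Thermal stability values are relative to control samples and come from duplicates. They are given as log2 fold changes.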

ZWILCH = ZWILCH (UniProt Q9H900)
Sequence of ZWILCH (Q9H900 whole entry, looked up): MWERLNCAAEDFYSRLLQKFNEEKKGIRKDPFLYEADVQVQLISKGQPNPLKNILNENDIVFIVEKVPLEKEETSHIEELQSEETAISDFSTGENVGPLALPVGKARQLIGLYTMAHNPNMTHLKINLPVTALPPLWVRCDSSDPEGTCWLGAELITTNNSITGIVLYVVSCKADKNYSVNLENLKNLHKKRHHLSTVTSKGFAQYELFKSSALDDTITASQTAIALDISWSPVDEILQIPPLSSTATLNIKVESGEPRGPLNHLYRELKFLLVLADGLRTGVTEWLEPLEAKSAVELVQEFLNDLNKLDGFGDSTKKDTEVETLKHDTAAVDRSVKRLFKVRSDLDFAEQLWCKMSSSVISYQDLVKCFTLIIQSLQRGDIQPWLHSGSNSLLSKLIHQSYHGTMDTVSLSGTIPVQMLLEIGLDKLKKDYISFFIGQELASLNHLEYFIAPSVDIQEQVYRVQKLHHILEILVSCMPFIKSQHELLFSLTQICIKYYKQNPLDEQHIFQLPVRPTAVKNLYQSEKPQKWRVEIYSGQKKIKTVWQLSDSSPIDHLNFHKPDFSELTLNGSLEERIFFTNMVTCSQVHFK
How it was run: as §1

ZYG11B = ZYG11B (UniProt Q9C0D3)
Sequence of ZYG11B (Q9C0D3 whole entry, looked up): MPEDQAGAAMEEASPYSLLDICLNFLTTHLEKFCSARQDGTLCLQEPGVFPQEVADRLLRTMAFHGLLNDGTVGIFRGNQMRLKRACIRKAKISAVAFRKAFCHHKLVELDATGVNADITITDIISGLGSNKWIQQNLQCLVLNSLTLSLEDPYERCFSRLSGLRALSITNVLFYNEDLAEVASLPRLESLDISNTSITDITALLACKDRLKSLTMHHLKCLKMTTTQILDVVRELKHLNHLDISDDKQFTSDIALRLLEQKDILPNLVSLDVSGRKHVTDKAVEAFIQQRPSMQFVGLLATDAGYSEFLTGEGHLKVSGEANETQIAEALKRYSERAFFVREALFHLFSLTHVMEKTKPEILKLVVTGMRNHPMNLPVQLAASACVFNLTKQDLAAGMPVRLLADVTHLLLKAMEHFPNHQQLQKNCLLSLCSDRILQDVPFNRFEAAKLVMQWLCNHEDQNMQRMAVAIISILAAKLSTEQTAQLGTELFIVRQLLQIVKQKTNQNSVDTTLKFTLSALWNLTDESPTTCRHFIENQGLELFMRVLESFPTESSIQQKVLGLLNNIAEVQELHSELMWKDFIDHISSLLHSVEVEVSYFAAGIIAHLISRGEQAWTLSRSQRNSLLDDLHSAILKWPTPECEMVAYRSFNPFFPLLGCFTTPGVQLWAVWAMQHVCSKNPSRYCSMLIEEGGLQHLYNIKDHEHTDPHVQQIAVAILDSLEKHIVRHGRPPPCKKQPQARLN
How it was run: as §1

Measured: log2 fold change

Sequence of ZW10 (O43264 whole entry, looked up): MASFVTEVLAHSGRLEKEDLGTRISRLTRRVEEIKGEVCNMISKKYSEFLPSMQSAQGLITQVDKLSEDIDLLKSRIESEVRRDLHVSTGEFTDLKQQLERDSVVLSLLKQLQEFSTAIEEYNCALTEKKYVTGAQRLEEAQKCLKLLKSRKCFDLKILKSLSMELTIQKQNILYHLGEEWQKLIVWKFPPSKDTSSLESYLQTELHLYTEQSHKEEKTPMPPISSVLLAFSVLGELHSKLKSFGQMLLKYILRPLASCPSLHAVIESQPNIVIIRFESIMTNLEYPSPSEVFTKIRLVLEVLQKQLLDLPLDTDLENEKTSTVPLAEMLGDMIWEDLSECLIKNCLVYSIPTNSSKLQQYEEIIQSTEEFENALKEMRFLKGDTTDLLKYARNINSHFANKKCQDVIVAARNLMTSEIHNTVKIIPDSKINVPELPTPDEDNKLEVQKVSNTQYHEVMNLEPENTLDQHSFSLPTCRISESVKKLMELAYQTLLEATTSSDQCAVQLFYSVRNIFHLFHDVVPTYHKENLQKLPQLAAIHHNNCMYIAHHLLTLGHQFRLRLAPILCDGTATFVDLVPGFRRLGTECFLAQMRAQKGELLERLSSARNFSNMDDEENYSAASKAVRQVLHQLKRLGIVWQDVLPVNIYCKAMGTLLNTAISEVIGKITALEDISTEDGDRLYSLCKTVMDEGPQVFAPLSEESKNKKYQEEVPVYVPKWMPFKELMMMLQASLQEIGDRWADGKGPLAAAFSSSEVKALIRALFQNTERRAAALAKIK

CC[C@H](C)n1cc(C)c2c(C(=O)NCc3c(C)cc(C)[nH]c3=O)cc(-c3ccc(N4CCNCC4)nc3)cc21
inactive: ZW10 0.077 | ZWILCH 0.048 | ZYG11B 0.101

CN1CCC(CNc2ccc3ncc(-c4cccc(OC(F)(F)F)c4)n3n2)CC1
inactive: ZW10 -0.108 | ZWILCH -0.085 | ZYG11B -0.113

CNC(=O)c1ccccc1Nc1nc(Nc2ccc(N3CCOCC3)cc2OC)ncc1Cl
inactive: ZW10 0.035 | ZWILCH 0.027 | ZYG11B -0.016

CCCS(=O)(=O)Nc1ccc(F)c(C(=O)c2c[nH]c3ncc(Cl)cc23)c1F
inactive: ZW10 0.053 | ZWILCH 0.016 | ZYG11B -0.043

Cn1cncc1[C@@](N)(c1ccc(Cl)cc1)c1ccc2c(c1)c(-c1cccc(Cl)c1)cc(=O)n2C [tipifarnib]
inactive: ZW10 -0.087 | ZWILCH -0.01 | ZYG11B 0.089

Cc1cc(Nc2cc(N3CCN(C)CC3)nc(Sc3ccc(NC(=O)C4CC4)cc3)n2)n[nH]1 [tozasertib]
inactive: ZW10 0.068 | ZWILCH 0.041 | ZYG11B -0.031

CCn1cc(-c2ccnc3[nH]c(-c4cccc(CN(C)C)c4)cc23)c(-c2ccc(NC(=O)N(C)C)cc2)n1
inactive: ZW10 0.022 | ZWILCH 0.01 | ZYG11B -0.085

O=C1NC(=NCc2cccs2)S/C1=C\c1ccc2ncccc2c1
inactive: ZW10 -0.021 | ZWILCH 0.023 | ZYG11B -0.007
